Laboratory results: PubChem BioAssay
Calls of active or inactive are those of the source.

Tests used:
[1] = test system: PRMT1 (protein arginine N-methyltransferase 1); assay: PRMT1 binders on small-molecule microarrays, primary screen, biochemical, small-molecule microarray, 635 nm fluorescence (AID 1088); settings: small-molecule microarray binding, higher = more signal;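 note: binding of Prmt1 protein to compounds spotted on small-molecule microarray slides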
[2] = yeast growth modulation, basal conditions, primary screen, YJM789 clinical isolate, OD600, 24 h (AID 1089);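 note: growth of clinical yeast isolate S. cerevisiae YJM 789 seeded 1000 cells per well; test concentration not given here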; settings: S. cerevisiae YJM789 growth, higher = more signal, called active from +8 up or from −8 down
[3] = fission yeast growth modulation, primary screen, strain 972, OD600, 24 h, no modulator (AID 1090);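 note: basal condition with compound alone and no growth modifier present; test concentration not given here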; settings: S. pombe 972 growth, higher = more signal, called active from +8 up or from −8 down
[4] = S. cerevisiae growth modulation with rapamycin, primary screen, strain BY4716, OD600, 96 h (AID 1091); settings: higher = more signal, called active from +8 up or from −8 down; note: test concentration not given here
[5] = target: Torsin-1A-interacting protein 2 (Homo sapiens) (UniProt Q8NFQ8); assay: LULL1 binders on small-molecule microarray, primary screen, cell lysate, human LULL1 lysate, 635/667 nm fluorescence (AID 1092); settings: hLULL1 lysate binding, 635 nm fluorescence, higher = more signal;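 note: probe is lysate of COS7 cells overexpressing human LULL1; score merges per-feature 667 nm fluorescence with signal-to-noise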
Torsin-1A-interacting protein 2 (Homo sapiens), sequence (Q8NFQ8 whole entry, looked up): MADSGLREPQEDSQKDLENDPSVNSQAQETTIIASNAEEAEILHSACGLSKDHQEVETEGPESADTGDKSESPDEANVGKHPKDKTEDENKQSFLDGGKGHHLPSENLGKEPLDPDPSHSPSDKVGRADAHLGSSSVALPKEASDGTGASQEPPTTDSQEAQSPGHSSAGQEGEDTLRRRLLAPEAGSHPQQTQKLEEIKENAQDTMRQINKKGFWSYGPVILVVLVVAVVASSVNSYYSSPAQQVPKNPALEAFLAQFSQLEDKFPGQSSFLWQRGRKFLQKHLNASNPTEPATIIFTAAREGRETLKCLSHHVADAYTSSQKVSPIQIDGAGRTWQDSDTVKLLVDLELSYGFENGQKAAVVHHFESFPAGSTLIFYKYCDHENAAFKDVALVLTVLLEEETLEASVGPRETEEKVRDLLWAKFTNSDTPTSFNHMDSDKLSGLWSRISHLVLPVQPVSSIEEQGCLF

[6] = E. coli growth modulation, two-sided OD650, primary screen, E. coli filamentation project, strain DRC41, 24 h (AID 1093); settings: OD650, 24 h, higher = more signal, called active from +8 up or from −8 down;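 note: MC1000 strain lacking acrAB efflux and sulA so SOS filamentation is blocked; test concentration not given here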
[7] = small-molecule microarray binders of probe aLefty2, primary screen, biochemical, biotinylated probe, 635/667 nm fluorescence (AID 1094); settings: higher = more signal;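 note: score merges spot fluorescence near 667 nm with spot signal-to-noise ratio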
[8] = test system: Noggin (protein binding on small-molecule microarray); assay: Noggin binders on small-molecule microarray, primary screen, biochemical, 635/667 nm fluorescence (AID 1095); settings: 635 nm fluorescence, higher = more signal;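 note: score merges 667 nm feature fluorescence with signal to noise over triplicate slides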
[9] = target: Neurogenic locus notch homolog protein 3 (Homo sapiens) (UniProt Q9UM47); assay: NOTCH3 binders on small-molecule microarray, primary screen, biochemical, 635/667 nm fluorescence (AID 1096); settings: NOTCH3 binding, 635 nm fluorescence, higher = more signal
Neurogenic locus notch homolog protein 3 (Homo sapiens), sequence (Q9UM47 whole entry, looked up): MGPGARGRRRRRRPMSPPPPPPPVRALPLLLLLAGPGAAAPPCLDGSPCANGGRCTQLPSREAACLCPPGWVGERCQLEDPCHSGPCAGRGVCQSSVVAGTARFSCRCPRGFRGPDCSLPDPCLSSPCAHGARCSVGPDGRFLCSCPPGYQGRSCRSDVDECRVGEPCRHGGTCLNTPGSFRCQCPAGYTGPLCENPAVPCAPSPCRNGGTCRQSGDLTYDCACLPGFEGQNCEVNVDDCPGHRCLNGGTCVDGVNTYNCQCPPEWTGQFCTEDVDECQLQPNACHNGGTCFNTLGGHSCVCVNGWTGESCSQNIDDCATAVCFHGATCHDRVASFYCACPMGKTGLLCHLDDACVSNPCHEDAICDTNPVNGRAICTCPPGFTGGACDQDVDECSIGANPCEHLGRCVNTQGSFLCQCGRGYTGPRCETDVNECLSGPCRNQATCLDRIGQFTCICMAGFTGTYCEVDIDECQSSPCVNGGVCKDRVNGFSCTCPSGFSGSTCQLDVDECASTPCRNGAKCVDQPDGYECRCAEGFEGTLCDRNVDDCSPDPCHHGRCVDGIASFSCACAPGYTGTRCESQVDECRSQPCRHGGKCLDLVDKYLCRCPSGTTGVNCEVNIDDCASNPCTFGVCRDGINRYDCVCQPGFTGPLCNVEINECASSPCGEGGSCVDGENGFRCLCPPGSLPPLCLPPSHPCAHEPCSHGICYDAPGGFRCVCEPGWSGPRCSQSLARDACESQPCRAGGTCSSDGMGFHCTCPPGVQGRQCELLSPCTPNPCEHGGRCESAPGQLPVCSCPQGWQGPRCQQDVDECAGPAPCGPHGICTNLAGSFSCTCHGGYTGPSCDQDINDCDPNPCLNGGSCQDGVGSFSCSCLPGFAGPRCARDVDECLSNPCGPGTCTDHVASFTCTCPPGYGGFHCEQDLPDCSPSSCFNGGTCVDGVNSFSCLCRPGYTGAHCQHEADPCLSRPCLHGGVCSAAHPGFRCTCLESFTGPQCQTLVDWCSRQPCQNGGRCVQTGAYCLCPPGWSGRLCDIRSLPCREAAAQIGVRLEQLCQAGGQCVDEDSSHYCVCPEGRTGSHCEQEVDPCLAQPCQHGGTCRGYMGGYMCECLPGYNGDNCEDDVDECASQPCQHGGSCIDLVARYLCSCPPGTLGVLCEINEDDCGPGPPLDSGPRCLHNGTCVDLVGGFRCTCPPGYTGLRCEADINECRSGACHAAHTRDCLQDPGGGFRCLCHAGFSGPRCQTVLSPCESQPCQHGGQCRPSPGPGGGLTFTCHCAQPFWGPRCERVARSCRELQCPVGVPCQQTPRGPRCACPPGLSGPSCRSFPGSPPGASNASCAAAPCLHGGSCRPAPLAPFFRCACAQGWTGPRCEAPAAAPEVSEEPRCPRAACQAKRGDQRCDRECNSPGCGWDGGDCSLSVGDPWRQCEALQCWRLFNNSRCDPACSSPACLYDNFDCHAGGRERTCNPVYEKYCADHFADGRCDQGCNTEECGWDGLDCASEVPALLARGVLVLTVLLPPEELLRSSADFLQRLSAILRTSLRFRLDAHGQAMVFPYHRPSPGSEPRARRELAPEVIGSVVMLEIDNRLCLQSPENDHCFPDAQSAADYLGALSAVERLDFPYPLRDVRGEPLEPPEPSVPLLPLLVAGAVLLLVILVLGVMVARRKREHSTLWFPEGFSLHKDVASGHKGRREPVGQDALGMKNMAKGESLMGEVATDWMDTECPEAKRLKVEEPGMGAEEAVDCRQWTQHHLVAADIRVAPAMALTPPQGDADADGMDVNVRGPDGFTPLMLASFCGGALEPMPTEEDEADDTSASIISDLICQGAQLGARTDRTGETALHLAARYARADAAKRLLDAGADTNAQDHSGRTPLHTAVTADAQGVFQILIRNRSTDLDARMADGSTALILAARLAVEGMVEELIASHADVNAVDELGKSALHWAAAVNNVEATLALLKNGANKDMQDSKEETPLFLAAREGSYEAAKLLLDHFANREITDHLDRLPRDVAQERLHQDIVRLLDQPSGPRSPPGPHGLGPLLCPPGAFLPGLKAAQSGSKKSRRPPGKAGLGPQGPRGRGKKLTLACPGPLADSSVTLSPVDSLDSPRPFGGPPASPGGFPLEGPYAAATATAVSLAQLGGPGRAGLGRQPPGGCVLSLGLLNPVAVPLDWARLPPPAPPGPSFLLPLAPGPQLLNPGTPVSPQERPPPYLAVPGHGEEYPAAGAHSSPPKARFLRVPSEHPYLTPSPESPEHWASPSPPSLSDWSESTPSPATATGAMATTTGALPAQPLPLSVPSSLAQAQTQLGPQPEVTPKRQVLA

[10] = small-molecule microarray binders of probe aEGFR, primary screen, biochemical, biotinylated probe, 635/667 nm fluorescence (AID 1097); settings: higher = more signal;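 note: probe is a biotinylated anti-EGFR antibody binding compounds printed on slides; score combines fluorescence near 667 nm and signal to noise of each spot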
[11] = test system: Plasmodium falciparum Sir2 (PF13_0152, Sir2A); assay: pfSir2 binders on small-molecule microarrays, primary screen, biochemical, small-molecule microarray, 635 nm fluorescence (AID 1098); settings: small-molecule microarray binding, fluorescence 635 nm; higher = more signal;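 note: score merges spot fluorescence intensity with its signal-to-noise ratio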
[12] = small-molecule microarray binders of probe aDKK1, primary screen, biochemical, biotinylated probe, 635/667 nm fluorescence (AID 1099); settings: higher = more signal;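 note: score merges 667nm spot fluorescence with signal to noise across triplicate slides; reference of the scale not given here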
[13] = small-molecule microarray binders of probe aCHRDL2, primary screen, biochemical, biotinylated probe, 635/667 nm fluorescence (AID 1100); settings: higher = more signal
[14] = splicing luciferase reporter signal modulators, primary screen, spliceosome inhibition project, cell-based, HEK293, splice +/- reporter (AID 1101); settings: luminescence, 24 h, higher = more signal, called active from +8 up or from −8 down;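 note: HEK293 cells carrying a splicing-competent luciferase reporter gene; test concentration not given here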
[15] = target: Fibroblast growth factor 10 (Homo sapiens) (UniProt O15520); assay: FGF10 binders on small-molecule microarrays, primary screen, biochemical, small-molecule microarray, 635 nm fluorescence (AID 1102); settings: FGF10 binding, fluorescence 635 nm, higher = more signal
Fibroblast growth factor 10 (Homo sapiens), sequence (O15520 whole entry, looked up): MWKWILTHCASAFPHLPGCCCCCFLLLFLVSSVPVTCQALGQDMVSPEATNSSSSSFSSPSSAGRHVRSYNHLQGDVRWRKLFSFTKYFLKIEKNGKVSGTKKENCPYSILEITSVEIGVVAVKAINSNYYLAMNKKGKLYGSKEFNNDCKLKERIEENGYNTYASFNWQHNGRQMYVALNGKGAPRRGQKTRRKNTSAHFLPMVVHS

[16] = test system: glycogen synthase kinase-3 (GSK3A per assay name; protocol says GSK3B); assay: GSK3 binders on small-molecule microarrays, primary screen, biochemical, small-molecule microarray, 635 nm fluorescence, GSK3A (AID 1103); settings: small-molecule microarray binding, fluorescence 635 nm; higher = more signal; note: the record names both GSK3A and GSK3B
[17] = target: Epidermal growth factor receptor (Homo sapiens) (UniProt P00533); assay: EGFR binders on small-molecule microarrays, primary screen, biochemical, small-molecule microarray, 635 nm fluorescence (AID 1104); settings: EGFR binding, higher = more signal;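 note: score merges 667 nm emission intensity with spot signal to noise over triplicate slides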
Epidermal growth factor receptor (Homo sapiens), sequence (P00533 whole entry, looked up): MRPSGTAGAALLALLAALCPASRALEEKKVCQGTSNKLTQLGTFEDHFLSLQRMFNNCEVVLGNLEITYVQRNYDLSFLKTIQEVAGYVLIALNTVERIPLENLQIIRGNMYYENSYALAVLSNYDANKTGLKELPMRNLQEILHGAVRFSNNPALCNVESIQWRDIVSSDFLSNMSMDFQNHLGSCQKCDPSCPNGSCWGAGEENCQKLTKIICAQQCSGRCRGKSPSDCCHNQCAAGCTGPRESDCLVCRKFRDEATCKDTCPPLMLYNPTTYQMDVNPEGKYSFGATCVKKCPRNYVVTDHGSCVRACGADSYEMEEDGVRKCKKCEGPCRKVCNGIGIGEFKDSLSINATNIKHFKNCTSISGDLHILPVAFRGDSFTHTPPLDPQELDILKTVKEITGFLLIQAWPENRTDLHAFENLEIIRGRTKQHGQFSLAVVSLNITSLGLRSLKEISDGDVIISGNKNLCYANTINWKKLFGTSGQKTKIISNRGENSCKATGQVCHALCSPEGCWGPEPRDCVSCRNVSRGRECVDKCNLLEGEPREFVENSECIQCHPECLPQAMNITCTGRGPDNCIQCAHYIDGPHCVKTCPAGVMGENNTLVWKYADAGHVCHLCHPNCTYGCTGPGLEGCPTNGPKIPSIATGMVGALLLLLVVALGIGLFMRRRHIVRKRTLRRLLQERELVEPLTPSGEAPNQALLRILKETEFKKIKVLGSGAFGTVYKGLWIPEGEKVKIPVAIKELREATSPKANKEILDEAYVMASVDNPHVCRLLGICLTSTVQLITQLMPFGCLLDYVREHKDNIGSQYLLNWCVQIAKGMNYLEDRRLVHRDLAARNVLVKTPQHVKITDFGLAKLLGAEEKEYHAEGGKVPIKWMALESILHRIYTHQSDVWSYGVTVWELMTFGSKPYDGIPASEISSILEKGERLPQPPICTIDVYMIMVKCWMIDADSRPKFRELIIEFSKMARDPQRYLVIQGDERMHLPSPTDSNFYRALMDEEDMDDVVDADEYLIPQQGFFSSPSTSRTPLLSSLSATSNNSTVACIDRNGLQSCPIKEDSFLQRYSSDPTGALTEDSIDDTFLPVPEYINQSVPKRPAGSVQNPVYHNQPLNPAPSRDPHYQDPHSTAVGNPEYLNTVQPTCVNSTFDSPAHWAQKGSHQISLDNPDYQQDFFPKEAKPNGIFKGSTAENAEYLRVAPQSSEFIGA

[18] = target: Follistatin-related protein 3 (Homo sapiens) (UniProt O95633); assay: FSTL3 binders on small-molecule microarrays, primary screen, biochemical, small-molecule microarray, 635 nm fluorescence (AID 1105); settings: FSTL3 binding, higher = more signal;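 note: score merges emission near 667 nm and signal to noise per printed spot across three slides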
Follistatin-related protein 3 (Homo sapiens), sequence (O95633 whole entry, looked up): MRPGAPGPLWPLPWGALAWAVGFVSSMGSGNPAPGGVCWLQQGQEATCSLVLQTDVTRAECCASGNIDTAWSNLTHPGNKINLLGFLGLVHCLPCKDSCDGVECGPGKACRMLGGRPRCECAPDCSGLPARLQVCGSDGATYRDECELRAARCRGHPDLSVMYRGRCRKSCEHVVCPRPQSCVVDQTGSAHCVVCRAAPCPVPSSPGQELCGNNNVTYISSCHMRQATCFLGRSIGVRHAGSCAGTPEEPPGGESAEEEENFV

[19] = target: Dickkopf-related protein 1 (Homo sapiens) (UniProt O94907); assay: DKK1 binders on small-molecule microarrays, primary screen, biochemical, small-molecule microarray, 635 nm fluorescence scan (AID 1106); settings: DKK1 binding, higher = more signal;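 note: score merges emission near 667 nm with signal to noise over three replicate slides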
Dickkopf-related protein 1 (Homo sapiens), sequence (O94907 whole entry, looked up): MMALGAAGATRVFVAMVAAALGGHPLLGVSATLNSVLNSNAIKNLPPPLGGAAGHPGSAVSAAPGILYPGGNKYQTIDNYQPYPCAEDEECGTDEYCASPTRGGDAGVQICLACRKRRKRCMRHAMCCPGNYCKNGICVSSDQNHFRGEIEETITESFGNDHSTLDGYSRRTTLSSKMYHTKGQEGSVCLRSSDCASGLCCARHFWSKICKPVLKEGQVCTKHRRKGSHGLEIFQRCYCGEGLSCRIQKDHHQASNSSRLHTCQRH

[20] = test system: Inhibin beta A chain (activin A); assay: INHBA (activin A) binders on microarrays, primary screen, biochemical, small-molecule microarray, 635 nm fluorescence scan (AID 1107); settings: small-molecule microarray binding, higher = more signal;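 note: mouse activin A protein probed at 4.33 µg/mL on printed slides; score merges bound-protein fluorescence near 667 nm with spot signal-to-noise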

Compound | composite z-score [1] | z-score [2] | z-score [3] | z-score [4] | composite z-score [5] | z-score [6] | composite z-score [7] | composite z-score [8] | composite z-score [9] | composite z-score [10] | composite z-score [11] | composite z-score [12] | composite z-score [13] | z-score [14] | composite z-score [15] | composite z-score [16] | composite z-score [17] | composite z-score [18] | composite z-score [19] | composite z-score [20]
C=CC[C@]1(C(=O)NCC(O)CO)N=C(c2ccc(OCCCO)cc2)O[C@H]1c1ccccc1 (stereo not given in full) | 0.16 | -1.44 (inactive) | -0.514 (inactive) | -1.18 (inactive) | 3.57 | 2.05 (inactive) | 0.0544 | -0.923 | -0.898 | -0.169 | 1.23 | 1.21 | 1.3 | 0.164 (inactive) | -0.159 | 0.321 | -1.48 | -1.7 | -0.296 | 0.236
C=CCC(OC(C)=O)[C@@H]1[C@@H](N(Cc2ccc(-c3cccc(C(F)(F)F)c3)o2)C(=O)Cc2ccc(F)cc2)c2cc(OCCCO)ccc2N1C(=O)c1ccc(-c2ccccc2)cc1 (stereo not given in full) | -0.621 | -0.182 (inactive) | -0.258 (inactive) | -0.507 (inactive) | 0.239 | -1.33 (inactive) | -0.166 | -0.325 | -0.362 | -0.238 | 0.18 | -0.0567 | 0.494 | -0.291 (inactive) | -0.204 | -0.847 | -0.736 | -0.198 | -0.0679 | 1.32
C[C@@H]1C=CCC(=O)OC[C@H]2O[C@@H](C=C[C@@H]2O)[C@H](C)C=CCC(=O)OC[C@H]2O[C@H]1C=C[C@@H]2O | 1.06 | -2.14 (inactive) | -2.87 (inactive) | -1.09 (inactive) | -0.552 | 0.332 (inactive) | -0.0196 | 1.37 | 1 | 0.0779 | 0.489 | -0.384 | -1.67 | -2.62 (inactive) | 1.22 | 1.18 | 1.41 | 1.47 | 2.11 | 1.16
COCCOC(=O)N1C(=O)[C@@]2(c3cc(C#CCCO)ccc31)[C@H](C(=O)N1CCCCCCC1)[C@H]1C(=O)O[C@H](c3ccccc3)[C@H](c3ccccc3)N1[C@@H]2c1ccc(O)cc1 | 1.56 | -3.75 (inactive) | -2.94 (inactive) | -1.62 (inactive) | 2.91 | 3.27 (inactive) | 1.08 | 1.11 | 1.05 | 0.0645 | 1.46 | 1.53 | 1.19 | -1.15 (inactive) | 0.494 | 1.28 | 0.292 | 1.3 | 0.4 | 1.27
C=CCC(OC(C)=O)[C@@H]1[C@@H](N(Cc2cc3ccccc3o2)C(=O)c2ccc(C)cc2)c2cc(OCCCO)ccc2N1C(=O)c1ccc2ccccc2n1 (stereo not given in full) | 0.207 | -0.0537 (inactive) | -0.518 (inactive) | -0.391 (inactive) | 0.285 | 2.74 (inactive) | -0.168 | 0.11 | 0.197 | -0.129 | -0.222 | 0.164 | 0.504 | -0.178 (inactive) | -0.146 | -0.216 | 0.311 | 0.0952 | -0.0273 | 1.51
COc1cccc([C@@H]2[C@@H](C)CC[C@H]3C(=O)N4[C@H](c5cccc(OC)c5)[C@@H](C)CC[C@H]4C(=O)N23)c1 | 0.606 | -2.34 (inactive) | -1.46 (inactive) | -0.616 (inactive) | 0.474 | 0.368 (inactive) | -0.138 | 0.603 | 1.05 | -0.0082 | 0.168 | -0.271 | -0.521 | -1.59 (inactive) | 0.614 | 0.802 | 0.518 | 0.75 | 0.558 | -0.185
COC(=O)Cn1c(C(=O)N2CCCC2)cc2c1C[C@H]1CN(C(=O)c3ccccc3)[C@@](Cc3ccc(OC)cc3)(C(=O)OC)[C@@H]21 | -0.709 | 0.742 (inactive) | 1.39 (inactive) | 2.75 (inactive) | 3.24 | -0.485 (inactive) | 0.531 | -1.02 | 1.13 | 0.434 | 0.41 | 1.37 | 1.1 | -1.76 (inactive) | 0.388 | 0.203 | 0.559 | 0.348 | -0.467 | 1.04
CCOC(=O)[C@H]1C/C=C/C[C@H](C(=O)OCC)C(=O)O[C@H]2[C@@H](OC)O[C@H](CO)[C@@H](OC(=O)Nc3ccc(Br)cc3)[C@@H]2OC1=O | 1.54 | 0.343 (inactive) | -2.37 (inactive) | 31.7 (active) | 2.93 | 2.91 (inactive) | 0.45 | 0.933 | 0.869 | -0.121 | 0.895 | -0.0855 | 0.68 | -3.54 (inactive) | 0.217 | 1.02 | 0.047 | 0.576 | 0.251 | 0.706
CO[C@@H]1COC(=O)[C@@H]2CCCN2C(=O)CC=C[C@@H](C)[C@H](OC)COC(=O)[C@@H]2CCCN2C(=O)CC=C[C@H]1C | 1.11 | -0.0171 (inactive) | -1.05 (inactive) | -0.258 (inactive) | -0.522 | 1.1 (inactive) | -0.166 | 1.14 | -0.325 | -0.0332 | 1.29 | -0.875 | -1.33 | -0.481 (inactive) | 0.546 | 0.171 | 0.992 | 1.19 | 1.27 | 1.43
CC(C)=C1C(=O)C(c2ccccc2)=C2CN3C(=O)N(CCc4ccccc4)C(=O)[C@]3(Cc3ccccc3)[C@H]21 | -0.632 | 0.637 (inactive) | 0.927 (inactive) | 0.867 (inactive) | 1.15 | -0.901 (inactive) | 0.213 | -0.974 | -0.546 | -0.138 | -0.34 | 0.809 | 1.25 | 0.514 (inactive) | -0.316 | -0.121 | -0.972 | -0.356 | -1.86 | 0.64
